Laboratory results taken from PubChem BioAssay (NCI).
The panel holds about 79,000 compounds, 15% with a hit somewhere; the sample as a whole holds those more often. Unmarked numbers belong to inactive results. Calls of active or inactive are those of the source. No stated cut-off is given here; in the data, active means growth inhibition above about 70%; inactive means the rest.

Columns and labels:
[1] = NCI Yeast Anticancer Drug Screen. Data for the rad50 strain (AID 155);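 further: 0% = growth of vehicle-only cultures of the same strain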; conditions: S. cerevisiae rad50 strain growth inhibition; at 50.0 µM; hits give high values
In short: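 Yeast carrying a defined DNA repair defect were exposed to test compounds, and growth was compared with vehicle-treated controls to give percent inhibition.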

[2] = NCI Yeast Anticancer Drug Screen. Data for the mec2-1 strain (AID 157); conditions: S. cerevisiae mec2-1 strain, at 50.0 µM, hits give high values
In short: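 mec2-1 yeast strain, carrying an alteration in DNA damage repair or cell cycle control, was exposed to compounds; growth inhibition was measured relative to vehicle-treated controls.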

[3] = NCI Yeast Anticancer Drug Screen. Data for the sgs1 mgt1 strain (AID 161);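 further: 0% = growth of cultures given vehicle only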; conditions: S. cerevisiae sgs1 mgt1 strain, at 50.0 µM, hits give high values
In short: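 Yeast cells carrying a defined DNA-repair defect were exposed to test compounds. Growth inhibition was measured relative to vehicle-treated controls.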

[4] = NCI Yeast Anticancer Drug Screen. Data for the cln2 rad14 strain (AID 165);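 further: 0% = growth equal to vehicle treated cultures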; conditions: S. cerevisiae cln2 rad14 strain, at 50.0 µM, hits give high values
In short: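 Yeast carrying cln2 and rad14 alterations (cell cycle control and DNA damage repair) were exposed to compounds. Growth inhibition was measured against vehicle-treated controls.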

[5] = NCI Yeast Anticancer Drug Screen. Data for the bub3 strain (AID 167); conditions: S. cerevisiae bub3 mutant strain, at 50.0 µM, hits give high values
In short: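 Compounds were applied to a genetically altered yeast strain carrying a cell-cycle control defect. Growth inhibition was scored against vehicle-treated controls.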

[6] = NCI Yeast Anticancer Drug Screen. Data for the mlh1 rad18 strain (AID 175); conditions: S. cerevisiae mlh1 rad18 strain growth inhibition; at 50.0 µM; hits give high values
In short: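 Growth inhibition of the yeast strain was measured after compound exposure and expressed relative to vehicle-treated controls. The strain carries defined defects in DNA damage repair.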

| Compound | growth inhibition [1] | growth inhibition [2] | growth inhibition [3] | growth inhibition [4] | growth inhibition [5] [%] | growth inhibition [6] |
| --- | --- | --- | --- | --- | --- | --- |
| COc1cc(OC)c(C(C)=O)c(C(C)=O)c1 | -15.8% | -13.6% | -13.6% | -5.3% | -10.6 | -2.55% |
| CCCCCCCCCCCCCCCCCCSCCCCCCCCCCCCCCCCCC | 25.1% | 2.75% | -16.9% | -20.4% | -2.55 | -17.6% |
| ONc1cnc2ccccc2n1 | -34.9% | -30.4% | -3.5% | -49.2% | -4.8 | 0.4% |
| O=C(c1ccccc1)N1C(c2ccccc2)C1(c1ccccc1)C1(c2ccccc2)SCCCS1 (configuration not stated) | -17.6% | 14.7% | -13.4% | -61.6% | -0.1 | -1.25% |
| Cn1c(=O)c2c(nc3sc4c(n32)C(=O)c2c(O)ccc(O)c2C4=O)n(C)c1=O | 21.6% | 30.2% | 51.5% | 55.2% | 41 | -7.2% |
| COc1cc2ccc3c[n+](C)ccc3c2cc1OC | 2.25% | -30.9% | -13.4% | -22.4% | -20.9 | -57.6% |
| O=C(NC1c2ccccc2Oc2ccccc21)OCCCCl | -11.2% | -3.1% | 2.15% | -7.05% | 7.8 | -5.1% |
| CCOC(=O)C(=[N+]=[N-])C(=O)c1ccc(OS(C)(=O)=O)c(OS(C)(=O)=O)c1 | 7.8% | -1.05% | 13% | 22.3% | -0.2 | 11.9% |
| COc1nc2c(c(O)cn2C2OCC(OC(C)=O)C(OC(C)=O)C2OC(C)=O)c(=O)n1C (configuration not stated) | -1.65% | -5.9% | -25.8% | -2.75% | -1 | 15.8% |
| Cc1ccc(S(=O)(=O)N2CCN(S(=O)(=O)c3ccc(C)cc3)CCN(S(=O)(=O)c3ccc(C)cc3)Cc3cc(Br)c(Br)cc3CN(S(=O)(=O)c3ccc(C)cc3)CC2)cc1 | -24.1% | -6.05% | -23.3% | 17.6% | -3.1 | -10.3% |
| CCOC(=O)C(C(=O)OCC)=c1sc(=C(C(=O)OCC)C(=O)OCC)s1 | 20.2% | 7.8% | 17.1% | 5.05% | -2.5 | 9.3% |
| O=C(Oc1cccc2ccccc12)c1ccccc1 | -10.4% | 15.6% | -5.2% | -76.2% | 6.25 | -9.45% |
| CCOc1ccc(C2=NNC(=O)CC2)cc1 | 26% | -8.55% | -9.15% | 14.3% | 13.9 | 17.6% |
| O=C(NCCCCCCNC(=O)C1CCCNC1)C1CCCNC1 (configuration not stated) | 19.1% | -11.7% | 13.8% | 15.8% | 15.4 | 12.8% |
| CC(N(N=O)c1cccc(Cl)c1)S(=O)(=O)O (configuration not stated) | 7.25% | 4.8% | -6.45% | 22.6% | 5.55 | -0.4% |
| Oc1c(Cl)cc(Cl)cc1C=Nc1ccc2c(ccc3c4ccccc4ccc23)c1 | 7.95% | 2.4% | -2.4% | -41.4% | 6.55 | 15.1% |
| CCOc1c(N=Nc2ccccc2C)c(-c2ccccc2)nn1C(N)=S | 8.25% | 6.85% | 5.4% | 25.4% | -3.5 | 8.25% |
| N/N=C(/Cc1ccccc1)NNO | 30.4% | 13.8% | 27.1% | 22.4% | 12.8 | 22.2% |
| CC(C)(O)c1cc(=O)n(-c2ccccc2)[nH]1 | -6% | -6.3% | 6.55% | -64.8% | -18 | -5.1% |

| Compound | growth inhibition [1] | growth inhibition [2] | growth inhibition [3] | growth inhibition [4] | growth inhibition [5] [%] | growth inhibition [6] |
| --- | --- | --- | --- | --- | --- | --- |
| CCOc1cccc(N(CC)CC)c1 | 33.9% | 2.05% | -20% | -64.5% | -14.2 | 13.4% |
| CCOC(=O)c1cnc2cc3c(cc2c1Nc1cccc(C)c1)OCO3 | -9.9% | -5% | -5.85% | -57.8% | -1.45 | -6% |
| Cc1ccc2sc3cc(=O)cc(C)c-3nc2c1 | 14.7% | 0.7% | -15.1% | 8.35% | 38.4 | 25.4% |
| C=C(C)C1CC=C(C)[C@](O)(C2(O)C[C@H](C(=C)C)CC=C2C)C1 (some centres not stated) | -0.55% | 6.95% | 26.1% | 23.9% | 6.6 | 9.65% |
| Cc1cc(=O)n2nc(SCc3ccccc3)sc2n1 | 11.3% | 8.2% | 28.9% | 1.9% | 3.5 | -8.95% |
| CCN(CC)CCC1CCCCN1CC(=O)N1c2cc(Cl)ccc2NC(=O)CC1C (configuration not stated) | 24.9% | 0.8% | 15.1% | -6.45% | 1.3 | 20.6% |
| Cc1[nH]c(=O)nc2nc3ccc(Cl)cc3c(NCCNCCO)c12 | -37.5% | -42.4% | 24.1% | 3.5% | -0.9 | -43.6% |
| COc1cc(NC(N)=O)ccc1Nc1c2ccc(N)cc2nc2cc(N)ccc12 | 69.8% | 22.6% | 9.05% | 43% | -14.9 | 27.6% |
| Cn1c2ccccc2c(=O)c2c(O)cc3c(c21)CC(C1(C)CO1)O3 (configuration not stated) | 86.2% (active) | 79.6% (active) | 72% (active) | 80.7% (active) | 42.5 | 83.1% (active) |
| CN(CC(=O)O)c1ncc2c(n1)-c1ccccc1OC2c1ccccc1 (configuration not stated) | 21.9% | 19.6% | 44.5% | 47% | 28.9 | 67.8% |
| c1ccc(Cn2nnc(-c3ccccc3)n2)cc1 | 19.3% | 8.45% | 5.3% | -10.3% | 32.9 | 18.4% |
| CC(=O)c1ccccc1Cc1cccc2c(Cl)cccc12 | 4.55% | 6.05% | 10.1% | -0.95% | 1.85 | 18.6% |
| O=C(Nc1ccc(Cl)cc1)OCCN(CCOC(=O)Nc1ccc(Cl)cc1)C(=O)Nc1ccc(Cl)cc1 | 19.3% | -19.1% | 1.65% | -3.25% | -7.8 | 9.15% |
| CCN(CC)C(=S)SCCCS(=O)(=O)O | 17.7% | -9.95% | 1.75% | 9.2% | 22.3 | 8.75% |
| NC(CCCCNCc1ccccc1O)C(=O)O (configuration not stated) | 10% | 14.2% | -1.7% | 7.45% | 20.7 | 25.9% |
| COC(=O)C1(CCSc2ccccc2)CCCC1=O (configuration not stated) | 29.3% | -33% | 14.8% | 5.05% | 27 | 6.65% |
| OCC1OC(O)CC1O (configuration not stated) | -15.2% | -10.5% | -3.9% | 9.05% | -5.75 | -0.05% |
| Clc1ccc(Cl)c(Nc2ccnc(SCc3ccccc3)n2)c1 | 42.1% | 25.9% | -27.5% | 14.4% | -7 | 24.9% |
